Data published in PubChem BioAssay AID686979 (National Center for Advancing Translational Sciences (NCATS), 2013).
The whole screen tested about 420,000 compounds, of which about 50,000 (12%) were called active. Inconclusive results (about 26%) are left out. Calls follow the shape of the dose curve; as a rule, active = well fitted inhibition curve with a large enough effect; inconclusive = small, poorly fitted or top-dose-only effect; inactive = flat fitted curve, though single readings scatter. The entries come from a sample that favours actives as a whole. Where a call stands in place of a potency, no number is given.

Experiment: qHTS for Inhibitors of human tyrosyl-DNA phosphodiesterase 1 (TDP1): qHTS in cells in presence of CPT; also: nearly all actives have a fitted effect of over 55% in size
Details: chicken DT40 Tdp1-/-;hTDP1 cells + 20 nM CPT, ATP luminescence, 48 h; series mostly up to 46.2 µM
Procedure, shortened: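 Cell growth measured by CellTiter-Glo luminescence after a minimum 48 h, 37 C compound exposure with 20 nM CPT in Tdp1-knockout DT40 cells stably expressing hTDP1, seeded 400/well; qHTS titration format.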
Potency is read from the fitted curve at half-maximal effect.

| Compound | Potency |
| --- | --- |
| O=C(CN1CCN(C2CCCCC2)CC1)Nc1ccccc1N1CCCCC1 | 29.1 µM (active) |
| CCCCC[C@H]1CN(C2CCCCC2)C(=O)[C@@H]1CC(=O)NCc1ccc(OC)cc1 | 16.4 µM (active) |
| O=C(NCCS(=O)(=O)N1CCN(c2ccccc2)CC1)c1cc(=O)c2ccccc2o1 | inactive |
| Cc1cc(C)cc(NC(=O)C(c2ccccc2)N2CCN(CC(=O)N3CCCC3)CC2)c1 (configuration not stated) | inactive |
| CC(C)OC(=O)c1ccc(NCc2cc(O)ccc2O)cc1Cl | 2.91 µM (active) |
| CC(C)CNC(=O)C(=O)NCC(c1ccc2c(c1)OCO2)N1CCOCC1 (configuration not stated) | inactive |
| COc1ccccc1C(=O)Nc1ccc(Nc2ccccc2)cc1 | inactive |
| CCOc1cc(/C=C2\C(=N)N3N=C(C)SC3=NC2=O)ccc1OCCOc1ccccc1 | inactive |
| S=C(Nc1cccc(Br)c1)N1CCn2cccc2C1c1cccnc1 (configuration not stated) | inactive |
| O=C(NCCc1ccccc1)c1cnc2sc(N3CCCC3)nn2c1=O | 16.4 µM (active) |
| COc1cccc2[nH]c(C(=O)NCCc3ccccc3)cc12 | inactive |
| COc1ccc(NC(=O)CSc2nncc(=O)n2N)cc1OC | inactive |
| CCN(CCCNC(=O)C1CCN(S(=O)(=O)c2cnc[nH]2)CC1)c1ccccc1 | inactive |
| COC(=O)C1=CN(Cc2ccc(OC)cc2)C=C(C(=O)OC)C1c1ccc(O)c(OC)c1 | inactive |
| Cc1noc(C)c1-c1nc(CSc2ccc(Cl)cc2)no1 | inactive |
| CC(C)Oc1ccc(Oc2ccc(C(F)(F)F)cn2)cc1 | inactive |
| Cc1cc(C)cc(C(=O)NCCN2CCOCC2)c1 | inactive |
| COc1ccc(-c2nn(-c3ccccc3)cc2/C=N/Nc2ccccn2)cc1OC | 7.31 µM (active) |
| COc1ccc(Oc2cn[nH]c2-c2ccc(OC)cc2O)cc1 | 25.9 µM (active) |
| CCCCCCn1c(=O)n2n(c1=O)C[C@]1(OC(=O)NCc3ccc(OC)c(OC)c3)CN(S(=O)(=O)c3ccc(C)cc3)C[C@]1(O)C2 | 23.1 µM (active) |
| CCN1CCN(c2nc(Nc3cccc(F)c3)nc(N)c2[N+](=O)[O-])CC1 | inactive |
| NC1=NC2(CCCCC2)N(c2ccc(F)cc2F)C(N)=N1 | inactive |
| CC(=O)Nc1c(C)nn(-c2ccccc2)c1N1CCC(C(=O)Nc2cc(Cl)ccc2C)CC1 | inactive |
| CCc1ccc(NC(=O)CCNS(=O)(=O)c2cccs2)cc1 | inactive |
| CCc1nc2c(OCc3ccc(C(=O)OC)cc3)cccn2c1N(C)C(=O)C(C)C | 20.6 µM (active) |
| O=C(c1c(Cl)cccc1Cl)N1CCN(c2cccc3[nH]ccc23)CC1 | inactive |

| Compound | Potency |
| --- | --- |
| Cc1nn2cc(-c3ccc(Cl)cc3)cnc2c1Br | inactive |
| O=C(NCc1cccc(Cl)c1)C1=CC=CN2CCS(=O)(=O)N=C12 | inactive |
| COc1ccc(CNS(=O)(=O)c2ccc(-c3cnc(C4CC4)o3)cc2)cc1 | 14.6 µM (active) |
| Cc1cc2nn(-c3ccc(Cl)cc3)nc2cc1NC(=O)C(C)C | inactive |
| O=C(CSc1nc(C2CC2)nc2ccccc12)Nc1cccc(O)c1 | inactive |
| CC(=O)NCCC(=O)Nc1cc(S(=O)(=O)N2CCOCC2)ccc1N1CCOCC1 | inactive |
| CN(C)N1C(N)=C(C#N)C(c2ccc(Br)cc2)C2=C1CCCC2=O (configuration not stated) | inactive |
| CCOC(=O)c1c(S(=O)(=O)N2CCC(C(=O)NCc3ccccc3OC)CC2)c(C)n(C)c1C | inactive |
| O=C(Cc1cccs1)Nc1cccc(-c2nc3ccccc3[nH]2)c1 | inactive |
| COc1ccccc1C(=O)NNC(=O)CCN1C(=O)/C(=C\c2ccccc2)SC1=S | inactive |
| CC1(C)C2CCC1(CS(=O)(=O)NCCc1c[nH]c3ccccc13)C(=O)C2 (configuration not stated) | inactive |
| Cc1cc(C)c(NC(=O)CN2CCOCCOCCOCCOCC2)c(C)c1 | inactive |
| O=C(c1cccnc1)N(Cc1ccccc1)C(=O)c1cccnc1 | inactive |
| O=C(Nn1cnnc1)c1cc(Cl)ccc1Cl | inactive |
| COc1cc(S(=O)(=O)Nc2ncn[nH]2)ccc1Cl | inactive |
| CCSc1sc(CC)cc1C=O | inactive |
| COc1ccccc1CNC(=O)Cn1nc(C)c2nn(-c3ccc(Cl)cc3)c(C)c2c1=O | 20.6 µM (active) |
| COc1cccc(CNC(=O)c2cccnc2Sc2ccc(Cl)cc2)c1 | inactive |
| O=C(CSc1ncccn1)N1CCCC1 | inactive |
| Cc1ccc(NC(=S)NC(NC(=O)Cc2cccc3ccccc23)C(Cl)(Cl)Cl)cc1 (configuration not stated) | inactive |
| COc1ccc(Cc2nnc(NC(=O)c3ccc(OC)cc3OC)s2)cc1 | inactive |
| Cc1ccccc1-n1c(SCC(=O)Nc2cccc3ccccc23)nc(O)cc1=O | inactive |
| COc1ccc2cc(-c3nc(Cl)c4c5c(sc4n3)CC(C)CC5)c(=O)oc2c1 (configuration not stated) | inactive |
| CC(=O)N(CC(O)CO)c1c(I)c(C(=O)NCC(O)CO)c(I)c(C(=O)NCC(O)CO)c1I (configuration not stated) | inactive |
| CS(=O)(=O)Nc1cccc(-c2cn3ccccc3n2)c1 | inactive |
| Oc1ccc(Br)cc1C1C=C(c2ccc3c(c2)OCO3)NC(c2ccc(Cl)cc2)N1 (configuration not stated) | 7.08 µM (active) |
